High-throughput results deposited in PubChem BioAssay by National Center for Advancing Translational Sciences (NCATS).
An excerpt weighted towards active compounds, which were near 2.8% of everything screened.
MBNL1-CUG inh = blocks human MBNL1 binding to CUG repeat RNA | Q9NR56 | TR-FRET MBNL1-His/biotin-(CUG)12 binding, 665/545 ratio | Potency, µM (doses to about 57.5 µM), for inactives: at the highest dose activity change, negative = inhibition, most hits filed as inhibitors | 0.036% of 280,000 active; active = well fitted inhibition curve with a large enough effect in the signal ratio, with a control signal flat, not every such curve was filed as active; inconclusive = small, poorly fitted or top-dose-only effect, or effect the other way, or a change in a side signal; inactive = no such curve, though single readings can be large or run the other way; the % refers to the signal ratio; note: potency is the fitted concentration of half-maximal effect; % is set by controls: 0 for no effect and ±100 for the full control effect
Target sequence (Q9NR56 whole entry, looked up): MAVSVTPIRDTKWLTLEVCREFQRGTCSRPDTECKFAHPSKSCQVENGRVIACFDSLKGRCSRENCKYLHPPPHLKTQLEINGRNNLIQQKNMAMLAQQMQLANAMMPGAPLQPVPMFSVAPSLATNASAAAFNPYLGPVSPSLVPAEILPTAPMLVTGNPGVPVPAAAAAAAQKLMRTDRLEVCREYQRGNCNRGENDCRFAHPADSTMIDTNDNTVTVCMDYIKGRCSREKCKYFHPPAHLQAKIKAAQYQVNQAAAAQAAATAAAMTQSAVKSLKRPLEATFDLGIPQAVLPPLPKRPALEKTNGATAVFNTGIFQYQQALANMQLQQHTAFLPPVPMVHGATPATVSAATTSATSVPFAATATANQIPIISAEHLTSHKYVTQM
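Inhibition of protein-RNA binding appears as loss of TR-FRET between terbium anti-His antibody on MBNL1-His and streptavidin-XL665 on biotin-(CUG)12. Activity is normalized to buffer-only and uninhibited-complex controls.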
DRD3 antagonist = antagonists of human D3 dopamine receptor. max response, negative = inhibition, %. AID 652054. 2.5% of 360,000 active. D3R cells, DiscoveRx beta-arrestin luminescence, antagonist mode; stronger effect = lower value; in the data active = max response below about -50%; inconclusive = no clear call, values can overlap the other calls; note: % is set by controls: 0 for no effect and ±100 for the full control effect
Target sequence (P35462 whole entry, looked up): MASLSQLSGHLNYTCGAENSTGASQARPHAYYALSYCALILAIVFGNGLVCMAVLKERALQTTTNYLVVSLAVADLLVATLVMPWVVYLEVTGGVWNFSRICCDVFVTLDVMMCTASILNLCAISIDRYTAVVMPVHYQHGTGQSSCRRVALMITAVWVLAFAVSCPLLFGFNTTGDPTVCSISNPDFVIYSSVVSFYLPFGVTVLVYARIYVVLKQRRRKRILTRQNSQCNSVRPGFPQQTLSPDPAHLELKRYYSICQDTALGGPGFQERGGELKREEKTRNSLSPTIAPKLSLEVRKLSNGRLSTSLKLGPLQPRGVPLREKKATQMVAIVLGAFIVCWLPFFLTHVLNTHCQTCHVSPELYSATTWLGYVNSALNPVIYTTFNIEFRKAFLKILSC
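Cells plated overnight at 1500 cells/well, then exposed to library compounds with dopamine controls for 90 minutes at 37 degrees C. DiscoveRx reagent added for 30–60 minutes at room temperature; luminescence read, quantitative HTS format.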
D3 ag = D3 dopamine receptor (human) agonism. P35462. D3R DiscoveRx beta-arrestin cells, luminescence, 90 min. max activation, %. 0.58% of 410,000 active; in the data active = max activation above about 30%; note: 0% is about no effect
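Agonist mode: compounds and dopamine controls were applied to plated cells for 90 min at 37 degrees C after an overnight attachment at 1500 cells/well. Luminescent read-out followed 30 - 60 minutes at room temperature with DiscoveRx detection reagent.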
PTHR1 agonist = activates the human parathyroid hormone receptor PTHR1 | Q03431 | HEK293 GP2 PTHR1 cells, GloSensor cAMP luminescence, 1 h | Potency, µM (highest dose often 115 µM), for inactives: at the top dose activation, hits mostly activators | 0.075% of 410,000 active; note: potency is the fitted concentration of half-maximal effect; nearly all actives have a fitted effect of over 55% in size
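HEK-293-derived GP2 cells expressing PTHR1 and a GloSensor cAMP reporter, 3,000/well, plated overnight, given luciferin plus IBMX (each 0.5 mM as added) for 1 h at 37 °C, then compound for 1 h at 37 °C. Luminescence was read after 15 min at room temperature.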
a7 integrin act = integrin-mediated muscular dystrophy alleviation activation; AID 624291; alpha7betagal myoblasts, beta-gal FDG fluorescence, 48 h; 0.064% of 350,000 active; Potency, µM (highest dose often 38.3 µM), for the others: at the top dose activation, hits mostly activators;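 note: potency is the fitted concentration of half-maximal effect; 100% = response of the positive control SU9516; nearly all actives have a fitted effect of over 60% in size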
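alpha7betagal+/- myoblasts (passage 13, 250/well) treated 48 h at 37C with compounds at 1:260 dilution of DMSO stock. Lysed, then beta-galactosidase activity read as FDG fluorescence (ex 480/em 540) after 30 min, with pre-read for autofluorescence.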
CBFb RUNX1 block = CBF-beta/RUNX1 interaction disruption | Q01196+Q13951 | AlphaScreen CBFb-His/RUNX1-biotin binding, biochemical | Potency, µM (top dose mostly 59.8 µM), for inactives: at the highest dose activity, negative = inhibition, most hits filed as inhibitors | 230,000 tested, under 10 active | AID 1477; note: % of control where 0% means no effect
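His-tagged CBF-beta and biotinylated RUNX1 (30 nM each) were premixed 20 min at room temperature, exposed to compound for 15 min, then given nickel-chelate and streptavidin AlphaScreen beads (50 ng each). After 90 min, AlphaScreen signal was read.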
An asterisk follows results filed as active; ! = not confirmed by another sample; [ ] = remark or other dose. Unless noted, calls come from the whole dose curve; as a rule, active = well fitted curve in the direction sought with a large enough effect; inconclusive = small, poorly fitted or top-dose-only effect, or another doubt; inactive = no such curve, though single readings can be large; an effect the other way counts as inactive or inconclusive.

How did CN1CCN(CCCN2c3ccccc3Sc3ccc(S(=O)(=O)N(C)C)cc32)CC1 do in these assays?
DRD3 antagonist: -53.0*; D3 ag: -23.2; PTHR1 agonist: -8.6%; CBFb RUNX1 block: 14.0%[21.7 µM]

Results for COc1ccc([N+](=O)[O-])cc1NC(=O)CCCOc1ccccc1 ?
MBNL1-CUG inh: 15.1%; DRD3 antagonist: 6.3; D3 ag: -9.3; PTHR1 agonist: -3.4%; a7 integrin act: -1.0%; CBFb RUNX1 block: -6.4%

How did Cc1cc(C)c(S(=O)(=O)N2CCC(C(N)=O)CC2)cc1C do in these assays?
MBNL1-CUG inh: -4.5%; DRD3 antagonist: 14.2; D3 ag: 1.0; PTHR1 agonist: -2.0%[57.5 µM]; a7 integrin act: -7.3%; CBFb RUNX1 block: -4.0%

How did COc1ccccc1N1CCN(CC(O)COc2cccc3ccccc23)CC1 (stereo not drawn) do in these assays?
MBNL1-CUG inh: -1.5%; DRD3 antagonist: -99.3*; D3 ag: -74.3; PTHR1 agonist: -44.5%; CBFb RUNX1 block: -20.4%

How did Cc1c(Cl)cccc1NC(=O)CC1Sc2ccccc2NC1=O (stereo not drawn) do in these assays?
MBNL1-CUG inh: -2.5%; DRD3 antagonist: 9.5; D3 ag: 0.0; PTHR1 agonist: inactive; a7 integrin act: -22.7%; CBFb RUNX1 block: 4.2%

What do the screens show for `CCC(C)N1CCN(C(=O)c2cccs2)CC1` (stereo not drawn)?
DRD3 antagonist: -65.1*; D3 ag: -17.0; PTHR1 agonist: -18.9%[57.5 µM]; a7 integrin act: 12.0%

How did CC(C)(C)CC(=O)NCC(c1ccc2c(c1)OCO2)N1CCOCC1 (stereo not drawn) do in these assays?
D3 ag: -1.1; PTHR1 agonist: 20.8%

Results for Cc1ccc(Cl)cc1NC(=O)c1ccc2nc(CCc3ccccc3)oc2c1 ?
D3 ag: -7.4; PTHR1 agonist: -8.5%

How did COC(=O)c1ccc(C23CC4(C2)[C@H](CN(Cc2cccnc2)[C@@H]4c2ccccc2)C3c2ccc(C(F)(F)F)cc2)cc1 (stereo partly drawn) do in these assays?
MBNL1-CUG inh: 3.3%; DRD3 antagonist: -4.8; D3 ag: 3.7; PTHR1 agonist: inactive; a7 integrin act: 8.2%; CBFb RUNX1 block: 2.2%

Results for N#Cc1c(NC(=O)CSc2ncccn2)oc(-c2ccccc2)c1-c1ccccc1 ?
DRD3 antagonist: -22.7; D3 ag: 3.1; PTHR1 agonist: -13.1%[57.5 µM]; a7 integrin act: -44.5%

How did O=C(COc1ccccc1Cl)Nc1ccc2[nH]c(=O)[nH]c2c1 do in these assays?
DRD3 antagonist: -60.8*; D3 ag: 2.7; PTHR1 agonist: -11.3%; a7 integrin act: 1.9%

What do the screens show for `COc1ccccc1C(=O)NC(=O)COC(=O)c1nc(Cl)ccc1Cl`?
DRD3 antagonist: 0.0; D3 ag: -1.8; PTHR1 agonist: inactive; a7 integrin act: 0.6%

How did COc1ccc(NC(=O)CSc2n[nH]c(C(C)C)n2)c([N+](=O)[O-])c1 do in these assays?
MBNL1-CUG inh: inconclusive; DRD3 antagonist: -16.2; D3 ag: 2.3; PTHR1 agonist: inactive; a7 integrin act: -33.7%; CBFb RUNX1 block: -3.8%

What do the screens show for `Cc1nnc(N/N=C/c2cc([N+](=O)[O-])c(N3CCC(C)CC3)cc2N2CCC(C)CC2)n1N`?
MBNL1-CUG inh: inconclusive; DRD3 antagonist: inconclusive; D3 ag: -8.5; PTHR1 agonist: 28.2µM*; a7 integrin act: -45.6%; CBFb RUNX1 block: -21.2%

How did CC(=O)c1ccc(S(=O)(=O)NCC(=O)N2CCN(C/C=C/c3ccccc3)CC2)cc1 do in these assays?
DRD3 antagonist: -10.8; D3 ag: 43.3*; PTHR1 agonist: -95.9%; a7 integrin act: 21.4%

What do the screens show for `C=C1C[C@]23CC[C@H]4C(CO)(CO)C[C@@H](O)C[C@@]4(C)[C@@H]2CC[C@H]1C3`?
CBFb RUNX1 block: -12.8%

How did N#Cc1c(NC(=O)Cn2cnc3ccccc3c2=O)oc(-c2ccccc2)c1-c1ccccc1 do in these assays?
MBNL1-CUG inh: 6.0%; DRD3 antagonist: -61.2*; D3 ag: 4.9; PTHR1 agonist: inactive; a7 integrin act: 7.4%; CBFb RUNX1 block: 3.8%

What do the screens show for `CCc1nc2c(OCc3ccc(Cl)cc3)cccn2c1N(C)C(=O)c1ccco1`?
DRD3 antagonist: -51.1*; D3 ag: -16.5; PTHR1 agonist: -59.9%

How did Cc1ccc(S(=O)(=O)N2C(=O)CCC2C(=O)Nc2ccc3c(c2)OCCO3)cc1 (stereo not drawn) do in these assays?
MBNL1-CUG inh: -3.0%; DRD3 antagonist: -65.5*; D3 ag: -6.1; PTHR1 agonist: inactive; a7 integrin act: 18.3%; CBFb RUNX1 block: 7.7%

What do the screens show for `N/C(=N\N=C\c1ccc([N+](=O)[O-])cc1)c1nonc1N`?
MBNL1-CUG inh: 10.7%; DRD3 antagonist: -3.2; D3 ag: 0.8; PTHR1 agonist: inactive; a7 integrin act: 4.0%; CBFb RUNX1 block: 2.6%

What do the screens show for `COc1ccnc(CSC(N)=Nc2ccc(F)cc2)c1`?
MBNL1-CUG inh: 31.8%; DRD3 antagonist: -71.3*; D3 ag: -4.9; PTHR1 agonist: inactive; a7 integrin act: -25.4%; CBFb RUNX1 block: 8.0%

How did CNC(=O)/C(C#N)=C/c1c(N2CCN(c3cccc(Cl)c3)CC2)nc2c(C)cccn2c1=O do in these assays?
MBNL1-CUG inh: 5.9%; DRD3 antagonist: -57.3*; D3 ag: -39.4; PTHR1 agonist: -72.1%; a7 integrin act: 5.0%

Results for CCCCN(C=O)c1c(CC)nc2c(OCc3ccccc3C)cccn12 ?
DRD3 antagonist: -3.0; D3 ag: -2.7; PTHR1 agonist: -6.9%

How did Cc1ccc(OCCNC(=O)Cc2ccc(S(=O)(=O)N3CCOCC3)s2)cc1 do in these assays?
MBNL1-CUG inh: -2.0%; DRD3 antagonist: 13.5; D3 ag: 5.2; PTHR1 agonist: -2.2%; a7 integrin act: -14.5%

How did COc1ccc(NC(=O)Nc2c(C)n(C)n(-c3ccccc3)c2=O)c(OC)c1 do in these assays?
MBNL1-CUG inh: -2.7%; DRD3 antagonist: 19.2; D3 ag: -1.6; PTHR1 agonist: -18.8%; a7 integrin act: 1.8%

How did Clc1cccc(Cl)c1CNCCCSc1ncccn1 do in these assays?
MBNL1-CUG inh: -4.4%; DRD3 antagonist: -3.2; D3 ag: -6.5; PTHR1 agonist: inactive; a7 integrin act: -2.9%
